46 compounds from PMC4336329 (PLoS ONE, 2015) can be followed below.

In all, about 310,000 compounds went through this assay and about 14,000 (4.5%) showed an effect of 50% or more. The effect is printed as a negative number. This excerpt belongs to a sample that is enriched for strong results.
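Further: peak tail current of the secondary pulse compared with the same well before compound.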

Sequence of human ether-à-go-go-related gene (hERG) potassium channel (Q12809 whole entry, looked up): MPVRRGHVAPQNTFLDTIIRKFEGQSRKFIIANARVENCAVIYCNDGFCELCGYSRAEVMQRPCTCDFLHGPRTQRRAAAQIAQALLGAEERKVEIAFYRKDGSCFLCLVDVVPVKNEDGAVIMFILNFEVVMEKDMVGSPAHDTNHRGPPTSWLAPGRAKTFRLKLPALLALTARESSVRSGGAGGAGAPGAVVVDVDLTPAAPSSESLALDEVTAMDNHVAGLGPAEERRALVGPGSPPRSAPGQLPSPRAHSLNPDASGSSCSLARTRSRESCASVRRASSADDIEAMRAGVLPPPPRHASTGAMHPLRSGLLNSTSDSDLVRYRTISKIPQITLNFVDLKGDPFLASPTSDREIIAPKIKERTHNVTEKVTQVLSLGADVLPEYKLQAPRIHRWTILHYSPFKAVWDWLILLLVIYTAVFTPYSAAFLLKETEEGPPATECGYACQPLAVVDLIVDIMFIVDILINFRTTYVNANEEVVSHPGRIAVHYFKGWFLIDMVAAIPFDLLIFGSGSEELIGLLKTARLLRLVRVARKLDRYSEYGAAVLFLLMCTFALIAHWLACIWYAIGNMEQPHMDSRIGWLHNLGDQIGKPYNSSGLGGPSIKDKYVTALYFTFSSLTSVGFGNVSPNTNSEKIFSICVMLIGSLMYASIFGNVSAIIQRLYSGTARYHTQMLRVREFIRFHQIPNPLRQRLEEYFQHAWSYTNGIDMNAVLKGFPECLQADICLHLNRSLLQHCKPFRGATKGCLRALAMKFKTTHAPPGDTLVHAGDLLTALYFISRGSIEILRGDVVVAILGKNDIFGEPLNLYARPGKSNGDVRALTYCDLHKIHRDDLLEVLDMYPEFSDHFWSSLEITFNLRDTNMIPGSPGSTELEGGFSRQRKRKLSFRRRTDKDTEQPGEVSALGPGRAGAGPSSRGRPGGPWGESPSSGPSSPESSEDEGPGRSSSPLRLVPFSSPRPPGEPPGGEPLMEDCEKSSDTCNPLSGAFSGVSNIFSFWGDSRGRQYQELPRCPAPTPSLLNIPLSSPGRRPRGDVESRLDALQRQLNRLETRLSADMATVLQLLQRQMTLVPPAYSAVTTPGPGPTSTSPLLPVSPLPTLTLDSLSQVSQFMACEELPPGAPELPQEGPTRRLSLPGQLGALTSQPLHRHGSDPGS

This experiment has as its target human ether-à-go-go-related gene (hERG) potassium channel (human, UniProt Q12809). Description: primary screen, population patch clamp on CHO cells stably expressing hERG; higher = less effect of the substance.
On to `Cc1ccc(Cl)cc1NC(=S)N(CCCN1CCOCC1)Cc1ccccn1`, for which the “hERG current change (%, negative = inhibition) at 10uM” value was -34.3%.

Consider `CCOC(=O)c1c(NC(=O)CN2CCCCC2)sc2c1CCN(C(=O)OCC)C2`, for which the “hERG current change (%, negative = inhibition) at 10uM” value is -10.9%.

Take `CCc1nn(C(C)C(=O)NCCN2CCCCCC2)c(=O)c2cc3occc3n12` (stereo not shown): the “hERG current change (%, negative = inhibition) at 10uM” value is given as 6.27%.

Regarding `CCNC(=S)NNC(=O)CCc1nc2cc(Cl)ccc2n(Cc2ccccc2)c1=O`, the “hERG current change (%, negative = inhibition) at 10uM” value was -54.7%.

As to `CCOc1ccc(NC(=S)N2CCC(N(C)CCN3CCOCC3)CC2)cc1`, the “hERG current change (%, negative = inhibition) at 10uM” value was -15.9%.

As to `COc1ccccc1NC(=O)CSc1nc2sc3c(c2c(=O)n1-c1ccccc1)CCN(C)C3`, the “hERG current change (%, negative = inhibition) at 10uM” value worked out at -26%.

On to `CCOC(=O)Cc1csc(NC(=O)c2cccc(Cl)c2)n1`, for which the “hERG current change (%, negative = inhibition) at 10uM” value stood at -13%.

In the case of `O=C1CC(c2ccccc2)CC(O)=C1C=NCCc1ccccc1` (stereo not shown), the “hERG current change (%, negative = inhibition) at 10uM” value was 6.57%.

For the compound `COc1ccc(-n2c(-c3ccccc3)c[n+]3c2CCC3)cc1.[Br-]`, the “hERG current change (%, negative = inhibition) at 10uM” value is -20.5%.

In the case of `OCC1(CCOc2ccccc2)CCN(Cc2ccc3c(c2)OCCO3)CC1`, the “hERG current change (%, negative = inhibition) at 10uM” value is -75.1%.

As for `CC(Sc1ccccc1)C(=O)NCC(c1ccco1)N1CCCCC1` (stereo not shown), the “hERG current change (%, negative = inhibition) at 10uM” value is reported as -9.36%.

With `CCOc1cc(/C=N\Nc2ncc(F)c(N3CCOCC3)n2)ccc1Oc1nc(Cl)ncc1F`, the “hERG current change (%, negative = inhibition) at 10uM” value was -51.8%.

For the compound `CCOC(C[n+]1c(-c2ccccc2)cc(C)cc1-c1ccccc1)OCC.[O-][Cl+3]([O-])([O-])[O-]`, the “hERG current change (%, negative = inhibition) at 10uM” value is given as 3.9%.

In the case of `CCc1ccc(NS(=O)(=O)c2cc3[nH]c(=O)c(=O)[nH]c3cc2C)cc1`, the “hERG current change (%, negative = inhibition) at 10uM” value is reported as 9.15%.

Turning to `COc1ccccc1CN1C2CCCC1CC(NC(=O)/C=C/c1ccccc1)C2` (stereo not shown), the “hERG current change (%, negative = inhibition) at 10uM” value is -59.4%.

On to `CS(=O)(=O)c1ccc(S(=O)(=O)N2CCC(CO)(CCCc3ccccc3)CC2)cc1`, for which the “hERG current change (%, negative = inhibition) at 10uM” value turned out to be -41.4%.

For the compound `O=C(COC(=O)c1ccco1)NC(c1ccccc1)c1ccccc1`, the “hERG current change (%, negative = inhibition) at 10uM” value is recorded as 3.56%.

As to `C=C[C@H]1CN2CC[C@H]1C[C@H]2[C@H](O)c1ccnc2ccccc12`, the “hERG current change (%, negative = inhibition) at 10uM” value is listed as -34%.

As to `O=c1[nH]c(=O)n(CCc2ccccc2)c(O)c1C=NC1CC1`, the “hERG current change (%, negative = inhibition) at 10uM” value was 3.17%.

As to `O=C1CC(c2ccccc2)CC(O)=C1C=NCCN1CCOCC1` (stereo not shown), the “hERG current change (%, negative = inhibition) at 10uM” value is -0.797%.

For `Cc1nnc(C)c2c(C)n(C(C)c3ccccc3)c(C)c12` (stereo not shown), the “hERG current change (%, negative = inhibition) at 10uM” value is given as -20.7%.

As to `Cc1ccc2nc(SCC(=O)Nc3ccc4c(c3)OCCO4)[nH]c2c1`, the “hERG current change (%, negative = inhibition) at 10uM” value was 4.73%.

On to `Cc1cnc2cc(Cl)c(Cl)cc2n1`, for which the “hERG current change (%, negative = inhibition) at 10uM” value amounted to 18.2%.

Turning to `Cc1cc(F)ccc1N1CCC(N2CCN(CCC(C)C)C(CCO)C2)CC1` (stereo not shown), the “hERG current change (%, negative = inhibition) at 10uM” value is -63.5%.

Take `N#Cc1ccc(Nc2nc(-c3ccc(O)cc3O)cs2)cc1C(F)(F)F`: the “hERG current change (%, negative = inhibition) at 10uM” value is given as 11.9%.

As for `CCCCCCn1c(=O)[nH]c2c(c1=O)CCC2`, the “hERG current change (%, negative = inhibition) at 10uM” value was determined as -3.06%.

`CCCN(CC(=O)Nc1ccccc1C)C(=O)c1ccc(C)c(S(=O)(=O)N2CCCCC2)c1`: the “hERG current change (%, negative = inhibition) at 10uM” value is given as -11.3%.

`CC(C)(C)c1ccc(-c2nnc(NC(=O)c3ccccc3)s2)cc1`: the “hERG current change (%, negative = inhibition) at 10uM” value is listed as -13.6%.

In the case of `CCN(CC)CCCN(C(=O)c1ccco1)c1nc(-c2ccc(Cl)cc2)cs1.Cl`, the “hERG current change (%, negative = inhibition) at 10uM” value is listed as -71.2%.

With `COc1ccc(CCNC(=O)c2cc3c(=O)n4ccccc4nc3n(CCCN3CCOCC3)c2=N)cc1`, the “hERG current change (%, negative = inhibition) at 10uM” value is on record as -79%.

Take `COc1ccccc1/C=C/CN1CCC(Oc2ccc(C(=O)N3CCCCC3)cc2)CC1`: the “hERG current change (%, negative = inhibition) at 10uM” value is given as -44.6%.

Regarding `COc1cccc(CC2(CO)CCCN(C(=O)c3cc[n+]([O-])cc3)C2)c1` (stereo not shown), the “hERG current change (%, negative = inhibition) at 10uM” value amounted to 10.4%.

With `CC(=O)c1c(C)[nH]c(C(=O)OCc2nc3ccsc3c(=O)[nH]2)c1C`, the “hERG current change (%, negative = inhibition) at 10uM” value is recorded as -13.6%.

For the compound `O=C(C1CCC(=O)N(C2CC2)C1)N1CCN(c2ccc(Cl)cc2)CC1` (stereo not shown), the “hERG current change (%, negative = inhibition) at 10uM” value is reported as -38.1%.

Regarding `O=C(COC(=O)c1ccc(O)cc1O)NNC(=O)c1cccs1`, the “hERG current change (%, negative = inhibition) at 10uM” value was 6.45%.

As for `CCOC(=O)c1c(C)oc2ccc(OC(=O)N3CCOCC3)cc12`, the “hERG current change (%, negative = inhibition) at 10uM” value is reported as -16.1%.

As for `Cc1ccc2[nH]c3c(N4CCOCC4)ncnc3c2c1`, the “hERG current change (%, negative = inhibition) at 10uM” value is -0.757%.

For the compound `CC1(C)Cc2c(cnn2-c2cccc(F)c2)C(NC(=O)CSc2ccncc2)C1` (stereo not shown), the “hERG current change (%, negative = inhibition) at 10uM” value is on record as -56.5%.

With `COC(=O)c1ccc(N2CCN(CC(=O)c3ccc(C)cc3)CC2)c([N+](=O)[O-])c1`, the “hERG current change (%, negative = inhibition) at 10uM” value was -65%.

With `CCOc1ccccc1N1CCN(Cc2ccc(OC)c(OC)c2OC)CC1`, the “hERG current change (%, negative = inhibition) at 10uM” value is reported as -51.9%.

With `CCN1CCCC1CNC(=O)C(=O)Nc1ccccc1OC` (stereo not shown), the “hERG current change (%, negative = inhibition) at 10uM” value was -15%.

Regarding `CCN(Cc1ccccc1)Cc1ccc(OCc2ccccc2)c(OC)c1`, the “hERG current change (%, negative = inhibition) at 10uM” value was -31.2%.

As for `COc1ccc(CN(CC(=O)NCc2ccc(F)cc2)C(=O)CCC(=O)Nc2ccccn2)cc1`, the “hERG current change (%, negative = inhibition) at 10uM” value is listed as -28.2%.

As for `O=[N+]([O-])c1ccccc1/C=C/CN1CCCCC1CO` (stereo not shown), the “hERG current change (%, negative = inhibition) at 10uM” value worked out at 5.49%.

With `COc1cccc(-c2cc(=O)c3cc(NC(=O)c4ccc(N(C)C)cc4)ccc3[nH]2)c1`, the “hERG current change (%, negative = inhibition) at 10uM” value is 16.2%.

As to `CCOc1ccc(N2C(=O)c3ccc(C(=O)OCC(=O)N(CC)C4CCS(=O)(=O)C4)cc3C2=O)cc1` (stereo not shown), the “hERG current change (%, negative = inhibition) at 10uM” value amounted to -22.3%.
